# High-throughput results deposited in PubChem BioAssay by National Center for Advancing Translational Sciences (NCATS).
# Cycloheximide cs: Cycloheximide Counterscreen for Small Molecule Inhibitors of Shiga Toxin. cell reporter, cycloheximide protein synthesis inhibition counterscreen. max response, %. hit rate 12% among 300,000. AID 2314, 2010; in the data active means max response mostly above about 13%, no sharp cut-off; inactive means mostly below about 14%; further: read at 38.3 µM for the half of the compounds with a filed dose; 0% is about no effect
# AmpC detergent: qHTS Inhibitors of AmpC Beta-Lactamase (assay with detergent). AmpC hydrolysis of nitrocefin, absorbance 480 nm, 0.01% Triton. Potency, µM (titrated, usually from 114 µM), without a hit: at the highest dose activity change, negative = inhibition, hits mostly inhibitors. hit rate 0.041% among 370,000. AID 485294, 2010;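 further: potency means the concentration at half of the fitted maximal effect; 0% = no-compound wells and -100% = no-enzyme wells; nearly all actives have a fitted effect of over 25% in size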
# Target sequence (P00811 whole entry, looked up): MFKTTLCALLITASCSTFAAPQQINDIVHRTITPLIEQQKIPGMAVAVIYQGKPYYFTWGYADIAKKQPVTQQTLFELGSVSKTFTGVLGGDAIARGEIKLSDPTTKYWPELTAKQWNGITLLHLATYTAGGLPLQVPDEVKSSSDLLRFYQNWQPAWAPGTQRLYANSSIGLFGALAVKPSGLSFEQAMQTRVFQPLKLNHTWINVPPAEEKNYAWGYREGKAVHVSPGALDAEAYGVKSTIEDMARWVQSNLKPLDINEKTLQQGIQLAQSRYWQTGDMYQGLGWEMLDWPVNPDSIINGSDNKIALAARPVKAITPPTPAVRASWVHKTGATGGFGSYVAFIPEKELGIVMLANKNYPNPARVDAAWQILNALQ
#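 AmpC (5.3 nM in the dispensed reagent) in 20 mM phosphate pH 7.0 with 0.01% (detergent screen) or 0.0001% Triton X-100 was preincubated with compounds for 15 min at room temperature. Nitrocefin was then added from an 800 uM solution, and hydrolysis was followed at 480 nm.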
# AmpC inh no detg: qHTS Inhibitors of AmpC Beta-Lactamase (assay without detergent). Potency, µM (top dose mostly 57.1 µM), inactives show at the highest dose activity change, negative = inhibition, hits mostly inhibitors. hit rate 0.52% among 330,000. P00811. AmpC nitrocefin hydrolysis, absorbance 480 nm, 0.0001% Triton;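 further: potency means the concentration at half of the fitted maximal effect; plate controls were no compound for no effect and no enzyme for full effect; nearly all actives have a fitted effect of over 20% in size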
#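 20 mM phosphate pH 7.0 + 0.01% (detergent screen) or 0.0001% Triton X-100; 5.3 nM AmpC reagent; cpd preinc 15 min RT; nitrocefin (800 uM stock) to start; A480 q20 s × 4 min; Activity was normalised to no-enzyme and no-compound control wells.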
# Shiga toxin inh: A qHTS for Small Molecule Inhibitors of Shiga Toxin; inhibition, % at 38.7 µM; hit rate 9.2% among 290,000; Vero cells, Shiga toxin protein synthesis inhibition reporter; in the data active means inhibition mostly above about 28%, no sharp cut-off; inactive means mostly below about 43%; further: 0% is about no effect
# NS1 inh: qHTS Assay for Inhibitors of Influenza NS1 Protein Function | Potency, µM (titrated, usually from 46.1 µM), without a hit: at the highest dose activity, positive = more growth | hit rate 0.4% among 270,000; calls by dose curve; further: potency means the concentration at half of the fitted maximal effect; actives are rising curves; nearly all actives have a fitted effect of over 50% in size
#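 S. cerevisiae expressing influenza A NS1, grown in glucose, washed, then diluted 1:100 into pH 6.0 -URA galactose medium with 23 nl compound. Growth recovery read as OD600; NS1-free strain serves as control.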
# * hit, by the source's call; u = inconclusive; x = no result given. Many of the other results were omitted from the sample, so hits are more common in it than they were. Unless noted, the call rests on the fitted dose curve; in most records, active means well fitted curve in the direction sought with a large enough effect; inconclusive means small, poorly fitted or top-dose-only effect, or another doubt; inactive means no such curve, though single readings can be large; an effect the other way counts as inactive or inconclusive.
SMILES,Cycloheximide cs,AmpC detergent,AmpC inh no detg,Shiga toxin inh,NS1 inh
CC(C)CNC(=O)CCc1nc(-c2ccccc2)no1,26.9*,3.8%,-17.1%,32.7*,-7.7%
CCc1ccc(NC(=O)C(C)Sc2nnc(CN3CCCC3)o2)cc1 (stereo not drawn),x,3.7%,-11.0%,x,x
CC(C)CCn1c(Oc2ccccc2F)nc2c1c(=O)n(C)c(=O)n2C,x,1.7%,x,x,x
COc1nc(N)nc2c1ncn2[C@@H]1C[C@H](O)[C@@H](CO)O1,x,x,x,x,0.7%
COc1cc(SC)ccc1C(=O)Nc1ccc(Br)cn1,30.6*,-0.1%,-10.0%,76.1*,-6.6%
COc1ccc(C(=O)Nc2cccc(/C=C(\CCC(=O)O)c3nc4ccccc4s3)c2)cc1,17.0*,-7.0%,-9.3%,59.3*,8.2%
Cc1cccc(N2CCN(C(=O)c3oc(=O)c4ccccc4c3-c3ccccc3)CC2C)c1 (stereo not drawn),x,2.9%,x,x,x
Cc1nc2c(-c3ccc(F)cc3)c(C)nn2c(C)c1CCC(=O)Nc1ccccc1F,-4.3,-8.6%,-5.5%,-7.2,-5.6%
COc1cccc(NC(=O)CN2C(=O)CC(c3ccco3)Sc3ccccc32)c1 (stereo not drawn),x,9.6%,x,x,x
CCOc1ccc2[nH]c3c(NCCC(C)C)ncnc3c2c1,14.3*,-6.0%,-23.8%,28.9,-5.7%
O=C(Nc1nnc(Cc2ccccc2F)s1)Nc1ccccc1F,13.7,1.9%,-23.4%,25.7,-11.5%
CCc1ccc(C(C(=O)NCc2ccc(OC)cc2)N(CCOC)C(=O)Cc2cccs2)cc1 (stereo not drawn),1.7,-6.3%,0.2%,-11.6,-42.7%
COc1ccc(OCc2cc(C(=O)NC(C)Cc3cccnc3)no2)c(Cl)c1 (stereo not drawn),27.0*,1.4%,64.0%,38.0,-17.3%
CC(C)c1cc(C(=O)N2CCN(C(c3ccccc3)c3ccccc3)CC2)no1,29.4*,-15.2%,58.0%,31.9*,-66.1%
CC1(C)C(C(=O)N2CCN(c3ccc(Cl)cc3)CC2)C1(C)C,10.2,4.6%,56.4%,15.7,-47.2%
Cc1c(CC(=O)O)c(=O)oc2cc(OCc3ccc(Br)cc3)ccc12,15.8*,u,-21.2%,27.1,-2.2%
Cc1ccc(OCC(=O)NCC(=O)OCc2cc(=O)n3nc(CC(C)C)sc3n2)cc1,x,-10.2%,x,x,x
COc1cc2c(cc1NC(=O)COc1cc(C)cc(C)c1)oc1ccccc12,x,24.6%,x,x,x
COc1ccccc1-c1ccc(SCc2ccccc2F)nn1,28.7*,0.7%,-40.3%,66.0*,x
COCCNC(=O)c1ccc2c(c1)C(=O)c1ccccc1-2,10.3,-13.7%,-18.7%,19.2,-33.9%
CC(O)c1nc2ccccc2n1C/C=C/c1ccccc1 (stereo not drawn),-2.1,-1.8%,0.4%,1.9,u
Cc1ccc(Cn2c(CNC(=O)c3cccc(C)c3)nc3ccccc32)cc1,x,16.7%,x,x,x
Cc1ccccc1NC(=O)COC(=O)c1ccccc1SCC(=O)N1CCCC1,5.7,9.0%,5.9%,-9.8,-0.2%
Nc1nc(C(=O)O)c(N=Nc2ccccc2)c(=O)[nH]1,x,x,x,x,-3.8%
N#Cc1c(NC(=O)CSc2nc(N)cc(=O)[nH]2)sc2c1CCCC2,4.7,-3.7%,-35.0%,13.4,1.3%
SMILES,Cycloheximide cs,AmpC detergent,AmpC inh no detg,Shiga toxin inh,NS1 inh
O=C(Nc1ccc(Cl)c(C(F)(F)F)c1)c1ccco1,12.8*,-5.9%,-35.0%,25.3,-121.3%
CSc1nsc(SCC(=O)Nc2nc3ccccc3s2)n1,29.7*,-8.8%,-42.7%,67.4*,21.9%
COC(=O)c1ccccc1NC(=O)C1CCN(S(C)(=O)=O)CC1,0.5,-0.1%,0.159µM*,11.9,6.4%
CCC(Oc1ccccc1)C(=O)N1CCC(C(N)=O)CC1 (stereo not drawn),18.4*,0.3%,-8.5%,42.3*,8.0%
COc1ccc(S(=O)(=O)NCc2ccc3c(c2)CCN3C(=O)c2ccc(C)cc2)cc1Cl,x,12.4%,x,x,x
COc1cccc(/C=N/NC(=O)c2ccoc2C)c1O,38.3*,-2.6%,-7.7%,85.6*,-5.0%
c1ccc(-c2nnc3sc(CN4CCc5ccccc54)cn23)cc1,24.2,1.8%,-25.4%,46.3*,-127.0%
O=C(NC1CCCC1)c1cc(-c2cccs2)on1,56.9*,-7.4%,-25.6%,181.8*,-17.3%
O=C(COc1ccc(Cl)cc1)NCCc1csc(-c2ccc(F)cc2)n1,x,2.8%,x,x,x
COC(=O)C1CCN(C(=O)COc2ccc(S(=O)(=O)N3CCOCC3)cc2Cl)CC1,x,x,-4.0%,x,x
CC(C)(C)N(NC(=O)OCc1ccccc1)C(=O)c1ccccc1Cl,-4.4,-10.6%,-5.7%,12.8,-2.1%
CCC1CCCCN1C(=O)CSc1nnc(-c2cccc(Cl)c2)o1 (stereo not drawn),28.5*,u,5.01µM*,98.2*,-33.8%
N=C1/C(=C\c2ccc(OC(=O)c3ccccc3)cc2)C(=O)N=C2SC(N3CCOCC3)=NN12,15.2*,-12.2%,-11.5%,11.3,-24.2%
O=S1(=O)c2ccccc2N(Cc2ccccc2F)c2ccccc21,x,-3.5%,x,x,x
Nc1c(Cl)ncnc1N/N=C/c1ccncc1,12.0,-6.5%,-8.1%,-4.3,2.2%
O=C1CC(c2ccccc2)Cc2[nH]c(=O)c(C(=O)Nc3cccc(F)c3)cc21 (stereo not drawn),x,13.0%,x,x,x
N=C1/C(=C\c2ccc(OC(=O)c3ccc(F)cc3)cc2)C(=O)N=C2SC(N3CCCC3)=NN12,15.3,2.9%,-27.5%,11.2,-40.0%
CCC1CCCCN1C(=O)CSc1nnc(-c2ccc(Cl)s2)o1 (stereo not drawn),37.7*,5.6%,32.7%,82.4*,-22.4%
O=C(Cn1cc(Cl)ccc1=O)c1ccc(Cl)cc1,16.1*,-0.2%,-16.1%,-95.3,-0.9%
O=C(CCSc1ccccc1)Nc1ccccc1Br,40.5*,-14.8%,-35.2%,73.8*,x
Cc1ccc(NC(=O)/C=C\C(=O)N(c2ccc(C(C)C)cc2)C(C(=O)NCc2ccco2)c2ccc(F)cc2)cc1 (stereo not drawn),x,0.7%,x,x,x
COc1ccc(CCNc2ncccc2C#N)cc1OC,44.4*,-1.0%,4.9%,87.7*,-14.0%
Nc1ccc(C(=O)OCc2nc3ccccc3s2)cc1,56.2*,-1.3%,-31.0%,87.1*,x
Nc1c2c(nc3sc4c(c13)CCCCC4)CCCCC2,51.2*,-0.3%,-26.1%,58.6*,-38.8%
COc1ccc(C(C(=O)NC(C)(C)C)N(CCc2ccccc2)C(=O)CCC(=O)Nc2cc(C)on2)cc1 (stereo not drawn),22.2*,-0.1%,110.5%,30.7*,14.4%
SMILES,Cycloheximide cs,AmpC detergent,AmpC inh no detg,Shiga toxin inh,NS1 inh
C/C=C/C=N/Nc1nc(-c2ccc([N+](=O)[O-])cc2)cs1,9.6,5.0%,-31.2%,90.2*,6.7%
O=C(O)/C(Cc1ccc([N+](=O)[O-])cc1)=N/O,x,x,x,x,-1.4%
COc1cc(-c2ccno2)ccc1S(=O)(=O)N1CCN(c2ccccc2)CC1,x,1.2%,x,x,x
COc1cccc(C(=O)COC(=O)c2cccs2)c1,38.3*,1.7%,3.4%,76.3*,3.6%
COC(=O)c1ccc(COc2cc(O)c3c(c2)OC(C)(C)CC3=O)cc1,16.7,3.4%,-7.5%,-3.9,-47.6%
O=C(Cn1nc(C(=O)O)c2ccccc2c1=O)Nc1ccc2c(c1)C(=O)c1ccccc1C2=O,23.9*,-9.3%,-21.3%,44.0,1.8%
